This passage reports AC50 and outcome results from PubChem BioAssay (EPA / NIEHS).

The target of test [1] is rat Peripheral-type Benzodiazepine Receptor (PBR), Tspo (gene 24230) (UniProt P16257). Description: NVS_MP_rPBR: NovaScreen (NVS) Membrane Protein Assay for rat Peripheral-type Benzodiazepine Receptor (PBR) (AID 2283335). In outline: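 Single-concentration duplicate screening at 25 uM preceded concentration-series retesting of actives. Binding of a specific radioligand to rat kidney membrane PBR was read by filtration radiodetection after 1 h, with plate-wise positive and negative controls.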
Chain of rat Peripheral-type Benzodiazepine Receptor (PBR), Tspo (gene 24230) (P16257 whole entry, looked up): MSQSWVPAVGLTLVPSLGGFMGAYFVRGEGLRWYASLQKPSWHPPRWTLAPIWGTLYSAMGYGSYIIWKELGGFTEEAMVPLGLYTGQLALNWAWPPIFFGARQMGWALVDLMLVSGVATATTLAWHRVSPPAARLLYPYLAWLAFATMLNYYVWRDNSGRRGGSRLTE

Test [2] concerns the target human Constitutive Androstane Receptor (CAR), NR1I3 (gene 9970) (UniProt Q14994). Put plainly: NVS_NR_hCAR_Antagonist: NovaScreen (NVS) Nuclear Receptor Binding Assay for human Constitutive Androstane Receptor Antagonism (CAR) (AID 2283344). In outline:
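Single 25 uM duplicate primary screen, with concentration-series follow-up on actives. Cell-free binding format run in antagonist mode, TR-FRET signal taken 1 h post-dose; activity is signal loss relative to DMSO.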

In test [3] the target is bovine Estrogen Receptor (ER), ESR1 (gene 407238) (UniProt P49884). Description: NVS_NR_bER: NovaScreen (NVS) Nuclear Receptor Binding Assay for bovine Estrogen Receptor (ER) (AID 2283345).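 Further: actives lower the bound radioligand count which means they displace the ER ligand.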 In outline:
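Bovine uterine membranes; tritiated or iodinated radioligand; competitive displacement; 18 h; scintillation read; DMSO negative control; 25 uM duplicates, then concentration series for actives.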

For test [4], the target named is chimpanzee Androgen Receptor (AR), AR (gene 747460) (UniProt O97775). Description: NVS_NR_cAR: NovaScreen (NVS) Nuclear Receptor Binding Assay for chimpanzee Androgen Receptor (AR) (AID 2283346).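 Further: radioligand displacement from AR measured by scintillation counting in a cell-free assay; a loss of bound radioligand signal versus DMSO counts as binding.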 The procedure, abridged: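 Cell-free competition binding with insect-cell (Sf9/Sf21) extracted chimpanzee AR; scintillation signal from lysate at 72 h. Screened in duplicate at 25 uM, then concentration-response for actives; fitting relative to DMSO.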
Chain of chimpanzee Androgen Receptor (AR), AR (gene 747460) (O97775 whole entry, looked up): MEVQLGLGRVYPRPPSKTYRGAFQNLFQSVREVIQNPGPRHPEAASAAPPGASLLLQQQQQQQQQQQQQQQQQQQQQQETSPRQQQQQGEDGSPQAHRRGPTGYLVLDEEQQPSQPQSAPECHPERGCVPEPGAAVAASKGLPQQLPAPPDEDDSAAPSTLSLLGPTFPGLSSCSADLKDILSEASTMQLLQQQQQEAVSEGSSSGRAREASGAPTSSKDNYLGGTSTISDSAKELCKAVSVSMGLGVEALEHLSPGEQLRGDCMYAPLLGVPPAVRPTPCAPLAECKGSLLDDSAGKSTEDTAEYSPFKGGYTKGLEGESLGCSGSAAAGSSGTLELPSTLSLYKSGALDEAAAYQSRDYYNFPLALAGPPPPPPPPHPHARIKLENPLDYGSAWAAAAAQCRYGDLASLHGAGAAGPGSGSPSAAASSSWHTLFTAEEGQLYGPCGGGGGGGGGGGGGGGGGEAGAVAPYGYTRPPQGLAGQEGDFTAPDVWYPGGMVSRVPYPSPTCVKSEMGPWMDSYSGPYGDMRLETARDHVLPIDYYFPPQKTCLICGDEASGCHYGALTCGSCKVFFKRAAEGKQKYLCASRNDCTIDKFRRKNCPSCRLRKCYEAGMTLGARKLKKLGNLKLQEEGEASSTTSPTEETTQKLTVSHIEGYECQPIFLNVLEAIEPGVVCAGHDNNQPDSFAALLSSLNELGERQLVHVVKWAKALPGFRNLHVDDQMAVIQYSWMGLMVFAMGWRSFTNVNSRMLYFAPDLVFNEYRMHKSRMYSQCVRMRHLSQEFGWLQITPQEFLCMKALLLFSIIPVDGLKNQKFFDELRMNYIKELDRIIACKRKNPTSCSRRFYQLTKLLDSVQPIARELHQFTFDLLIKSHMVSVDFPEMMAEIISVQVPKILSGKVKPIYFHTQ

Test [5] concerns the target Estrogen receptor (Homo sapiens) (UniProt P03372). Description: NVS_NR_hER: NovaScreen (NVS) Nuclear Receptor Binding Assay for human Estrogen Receptor (ER) (AID 2283348). The procedure, abridged:
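Cell-free MCF7-derived ER preparation, specific radioligand displaced by test compound, read by scintillation counting 18 h post-dosing. Duplicate single-point 25 uM screen, then concentration-response confirmation; DMSO baseline.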

Test [6] has the same target. Description: OT_ER_ERaERa_1440: Odyssey Thera (OT) 24-hour HEK293T Protein-Complementation Assay for Estrogen Receptor-alpha/-alpha Homodimer (AID 2283349).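 Further: hits raise fluorescence above DMSO for agonists and antagonists alike.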 The procedure, abridged: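 HEK293T, stable ERα LBD (aa 310-547) homodimer PCA; 24 h compound exposure; mean fluorescence intensity (nuclear for agonists, nuclear plus cytoplasmic for antagonists) vs vehicle; positive fitting direction, DMSO baseline.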

For test [7] the target is unchanged. Description: OT_ER_ERaERa_0480: Odyssey Thera (OT) 8-hour HEK293T Protein-Complementation Assay for Estrogen Receptor-alpha/-alpha Homodimer (AID 2283351).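 Further: rise in fluorescence from reassembled reporter fragments on ERα LBD homodimer in nucleus or whole cell.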 The procedure, abridged:
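Measures ERα LBD (aa 310-547) homodimer complementation in stably transfected HEK293T at 8 h post-dose, with fluorescence intensity quantified on a laser scanning cytometer relative to DMSO controls.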

For test [8], the target named is Small conductance calcium-activated potassium channel protein 1 (Rattus norvegicus) (UniProt P70606). Description: NVS_IC_rKCaCh: NovaScreen (NVS) Ion Channel Assay for rat Potassium Channel, Ca2+ Act., VI (KCaCh) (AID 2283336). The procedure, abridged:
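Filter-based scintillation counting of radioligand bound to rat forebrain membrane preparations, measured 1 h after compound addition. Primary screen used 25 uM in duplicate, with concentration-response follow-up; signal decrease relative to DMSO marks activity.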

The nature of test [9]: NVS_IC_rCaBTZCHL: NovaScreen (NVS) Ion Channel Assay for Calcium Channel, Type L, Benzothiazepine Site (CaBTZCHL) (AID 2283337). The procedure, abridged:
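Benzothiazepine-site binding was assessed in a tissue-derived, cell-free rat cortical membrane system. After 1.5 h exposure, radioactivity retained on filters was quantified by scintillation; positive and negative controls accompanied every plate.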

Test [10] relates to guinea pig Histamine Receptor (H2), gene 100729734. Description: NVS_GPCR_gH2: NovaScreen (NVS) G Protein-Coupled Receptor Assay for guinea pig Histamine Receptor (H2) (AID 2283342). The procedure, abridged:
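Guinea pig striatal membrane preparation with specific radioligand; bound counts measured by filtration and scintillation 1 h post-dosing, DMSO as baseline. Chemicals passing a 25 uM duplicate screen were titrated to a 50 uM maximum.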

In another test the test system is NCBI gene 100848466. Put plainly: NVS_NR_bPR: NovaScreen (NVS) Nuclear Receptor Binding Assay for bovine Progextron Receptor (PR) (AID 2283343).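 On AC50: actives lower bound radioligand signal below DMSO meaning displacement of the label.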 In outline:
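Competitive radioligand binding with membranes from bovine uterus, scintillation read-out at 18 h post-dose. Compounds first tested in duplicate at 25 uM, then actives in concentration series; loss-of-signal relative to DMSO.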

In test [11] the target is Androgen Receptor/SRC-1 Co-activator, AR (gene 367) (UniProt P10275). Description: OT_AR_ARSRC1_0960: Odyssey Thera (OT) 16-hour HEK293T Protein-Complementation Assay for Androgen Receptor/SRC-1 Co-activator (AID 2283353).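 Further: actives raise the signal above DMSO so potency reflects increased AR and SRC-1 complex.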 The procedure, abridged: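 Sixteen-hour cell assay: Venus halves fused to AR and SRC-1 in HEK293T report binding. Images at 488/635 nm give an N/C ratio in the 488 nm channel over ≥400 cells, analysed as signal increase over DMSO.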
Chain of Androgen Receptor/SRC-1 Co-activator, AR (gene 367) (P10275 whole entry, looked up, the tested form may be a part): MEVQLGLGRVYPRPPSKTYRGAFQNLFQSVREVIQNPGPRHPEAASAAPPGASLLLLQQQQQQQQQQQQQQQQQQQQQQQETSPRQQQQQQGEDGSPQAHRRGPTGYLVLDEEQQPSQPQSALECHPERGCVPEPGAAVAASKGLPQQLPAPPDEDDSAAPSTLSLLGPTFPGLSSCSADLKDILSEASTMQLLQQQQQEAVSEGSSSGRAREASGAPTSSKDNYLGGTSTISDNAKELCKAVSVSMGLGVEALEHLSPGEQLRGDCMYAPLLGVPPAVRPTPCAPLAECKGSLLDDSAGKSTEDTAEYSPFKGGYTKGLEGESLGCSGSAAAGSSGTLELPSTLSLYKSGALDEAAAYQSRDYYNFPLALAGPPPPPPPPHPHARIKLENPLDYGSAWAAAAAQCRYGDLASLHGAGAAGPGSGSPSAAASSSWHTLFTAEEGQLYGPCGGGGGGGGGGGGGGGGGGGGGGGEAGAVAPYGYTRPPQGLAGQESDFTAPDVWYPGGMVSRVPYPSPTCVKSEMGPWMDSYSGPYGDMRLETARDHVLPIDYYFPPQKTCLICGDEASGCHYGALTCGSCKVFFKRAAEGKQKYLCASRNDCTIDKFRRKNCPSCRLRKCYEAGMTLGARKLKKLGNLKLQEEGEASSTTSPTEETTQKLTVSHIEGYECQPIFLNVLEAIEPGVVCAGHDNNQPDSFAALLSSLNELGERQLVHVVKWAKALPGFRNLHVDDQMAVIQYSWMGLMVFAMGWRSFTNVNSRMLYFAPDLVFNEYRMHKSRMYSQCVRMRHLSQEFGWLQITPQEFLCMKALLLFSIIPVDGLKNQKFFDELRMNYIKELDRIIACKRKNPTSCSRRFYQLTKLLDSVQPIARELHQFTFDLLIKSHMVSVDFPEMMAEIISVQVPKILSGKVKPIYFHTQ

The target is the same in test [12]. Description: OT_AR_ARSRC1_0480: Odyssey Thera (OT) 8-hour HEK293T Protein-Complementation Assay for Androgen Receptor/SRC-1 Co-activator (AID 2283354).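 Further: hits raise the complementation signal above DMSO so AC50 marks enhancers.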 In outline: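 Reconstituted split-Venus YFP signal from AR–SRC-1 interaction, read by imaging 8 h post-dose in stable HEK293T lines. The 488 nm nucleus-to-cytoplasm ratio (≥400 cells/image) was fitted upward against DMSO.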

For test [13], the target named is rat Mineralocorticoid Receptor (MR), Nr3c2 (gene 25672) (UniProt P22199). Description: NVS_NR_rMR: NovaScreen (NVS) Nuclear Receptor Binding Assay for rat Mineralocorticoid Receptor (MR) (AID 2283355). In outline:
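Primary HTS ran in duplicate at a single 25 uM concentration, with concentration-series follow-up for actives. Receptor source: adrenalectomized rat brain supernatant, cell-free. Radioligand displacement read by scintillation at 24 h, relative to DMSO baseline.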

Test [14] concerns the target Estrogen receptor (Homo sapiens) + Estrogen receptor beta (Homo sapiens) (UniProt P03372+Q92731). Description: OT_ER_ERaERb_0480: Odyssey Thera (OT) 8-hour HEK293T Protein-Complementation Assay for Estrogen Receptor-alpha/-beta Heterodimer (AID 2283352). The procedure, abridged: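 HEK293T protein-fragment complementation assay of ER-alpha/ER-beta LBD heterodimerisation, read 8 h after dosing. Mean nuclear/cytoplasmic fluorescence intensity measured by laser scanning cytometry; gain of signal fitted relative to DMSO.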

Test [15] deals with Bile acid receptor (Homo sapiens) (UniProt Q96RI1). Description: NVS_NR_hFXR_Antagonist: NovaScreen (NVS) Nuclear Receptor Binding Assay for human Farnesoid X Receptor Antagonism (FXR) (AID 2283350). In outline:
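Antagonist-format time-resolved FRET binding assay with extracted human receptor protein, read 1 hour after compound addition. Compounds first screened at 25 uM in duplicate, then actives tested in concentration series, with loss of signal relative to DMSO.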

In test [16] the target is rat Glutamate, MK-801 Agonist Site (GluNMDA_MK801), Grin1 (gene 24408) (UniProt P35439). Put plainly: NVS_LGIC_rGluNMDA_MK801_Agonist: NovaScreen (NVS) Ligand-Gated Ion Channel Assay for rat Glutamate, MK-801 Agonist Site (GluNMDA_MK801) (AID 2283340). In outline:
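Rat forebrain membrane preparation; MK-801-site radioligand binding read by filtration and scintillation after 1.5 h. Single-point 25 uM duplicate screen, followed by singleton concentration series to 50 uM max; DMSO baseline.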

Test [17] has as its target Voltage-gated inwardly rectifying potassium channel KCNH2 (Homo sapiens) (UniProt Q12809). Put plainly: NVS_IC_hKhERGCh: NovaScreen (NVS) Ion Channel Assay for human Potassium Channel ERG (KhERGCh) (AID 2283333). In outline:
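Membranes from CHO cells expressing human ERG; displacement of radioligand measured by filtration and scintillation after 0.75 h. Single-concentration duplicate screen at 25 uM, then concentration-response for actives; DMSO baseline.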

The target in test [18] is bovine Gamma-Aminobutyric Acid Type A Receptor Agonist (GABAR Agonist), GABRA1 (gene 780973) (UniProt P08219). Description: NVS_LGIC_bGABAR_Agonist: NovaScreen (NVS) Ligand-Gated Ion Channel Assay for bovine Gamma-Aminobutyric Acid Type A Receptor Agonist (GABAR Agonist) (AID 2283338). In outline:
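Radioligand binding to bovine cerebellar membranes in agonist format, read by filter-based scintillation counting after 1 h. Primary screen in duplicate at 25 uM, with actives followed in concentration series. Gain of signal versus DMSO.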

Values joined by “and” are separate entries in the source; they are usually repeats but may differ in a detail not shown here. Equal values may be shown once. Inconclusive results are not listed. Some structures have more than one record in an assay (separate samples or runs), and their calls can disagree. Active and inactive are the calls of the source. How the source made its calls: active means hit-call score of the fitted dose curve at least 0.9, where 1 is the maximum; inconclusive means response in the unintended direction; inactive means score below 0.9.

Chain of bovine Estrogen Receptor (ER), ESR1 (gene 407238) (P49884 whole entry, looked up): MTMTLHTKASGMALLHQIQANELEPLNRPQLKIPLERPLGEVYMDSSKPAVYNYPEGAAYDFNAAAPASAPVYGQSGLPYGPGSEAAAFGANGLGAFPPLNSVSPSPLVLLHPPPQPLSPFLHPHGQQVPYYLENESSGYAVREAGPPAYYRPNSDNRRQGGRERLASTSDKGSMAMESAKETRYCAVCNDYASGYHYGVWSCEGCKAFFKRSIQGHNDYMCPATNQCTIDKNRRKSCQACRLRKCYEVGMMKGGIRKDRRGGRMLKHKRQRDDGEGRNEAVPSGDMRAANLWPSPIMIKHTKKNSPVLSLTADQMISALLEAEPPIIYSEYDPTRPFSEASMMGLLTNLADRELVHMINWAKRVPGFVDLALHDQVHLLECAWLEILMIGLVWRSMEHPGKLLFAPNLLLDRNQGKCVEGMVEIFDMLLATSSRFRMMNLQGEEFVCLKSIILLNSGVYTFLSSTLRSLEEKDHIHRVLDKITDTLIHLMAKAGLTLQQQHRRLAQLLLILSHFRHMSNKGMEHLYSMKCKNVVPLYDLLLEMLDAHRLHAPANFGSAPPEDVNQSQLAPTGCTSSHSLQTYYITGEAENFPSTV
Chain of Estrogen receptor (Homo sapiens) + Estrogen receptor beta (Homo sapiens) (P03372 whole entry, looked up, the tested form may be a part): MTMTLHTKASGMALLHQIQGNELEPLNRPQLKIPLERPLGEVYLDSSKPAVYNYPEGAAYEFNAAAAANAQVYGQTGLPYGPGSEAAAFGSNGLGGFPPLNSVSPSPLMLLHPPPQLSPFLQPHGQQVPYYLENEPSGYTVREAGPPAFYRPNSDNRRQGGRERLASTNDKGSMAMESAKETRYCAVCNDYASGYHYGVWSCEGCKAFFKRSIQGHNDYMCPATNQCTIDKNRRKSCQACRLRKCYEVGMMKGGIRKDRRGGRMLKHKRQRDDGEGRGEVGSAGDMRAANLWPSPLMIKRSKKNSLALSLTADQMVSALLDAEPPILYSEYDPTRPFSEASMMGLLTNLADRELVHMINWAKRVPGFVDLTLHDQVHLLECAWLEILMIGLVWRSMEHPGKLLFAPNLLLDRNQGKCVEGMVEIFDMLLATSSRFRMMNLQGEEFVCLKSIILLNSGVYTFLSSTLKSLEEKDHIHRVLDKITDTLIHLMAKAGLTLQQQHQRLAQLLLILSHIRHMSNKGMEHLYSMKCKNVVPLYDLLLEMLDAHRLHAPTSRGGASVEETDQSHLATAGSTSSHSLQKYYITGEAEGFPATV
Chain of Estrogen receptor (Homo sapiens) + Estrogen receptor beta (Homo sapiens) (Q92731 whole entry, looked up, the tested form may be a part): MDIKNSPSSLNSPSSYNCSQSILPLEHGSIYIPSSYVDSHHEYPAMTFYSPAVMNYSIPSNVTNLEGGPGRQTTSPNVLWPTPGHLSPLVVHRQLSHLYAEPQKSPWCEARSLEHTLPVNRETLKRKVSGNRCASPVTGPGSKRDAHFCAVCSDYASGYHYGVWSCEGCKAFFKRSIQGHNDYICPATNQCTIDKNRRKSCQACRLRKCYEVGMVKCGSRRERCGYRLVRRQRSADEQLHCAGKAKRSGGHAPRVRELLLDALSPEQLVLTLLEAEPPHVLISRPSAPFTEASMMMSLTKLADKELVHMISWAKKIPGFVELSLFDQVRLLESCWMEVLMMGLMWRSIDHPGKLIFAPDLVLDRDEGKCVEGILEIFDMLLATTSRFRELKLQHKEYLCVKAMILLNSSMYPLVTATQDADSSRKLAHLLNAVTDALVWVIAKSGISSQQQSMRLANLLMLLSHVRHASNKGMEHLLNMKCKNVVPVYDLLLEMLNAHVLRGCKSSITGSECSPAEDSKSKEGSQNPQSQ
Chain of Estrogen receptor (Homo sapiens) (P03372 whole entry, looked up): as the sequence (P03372 whole entry, looked up, the tested form may be a part) above
Chain of Bile acid receptor (Homo sapiens) (Q96RI1 whole entry, looked up): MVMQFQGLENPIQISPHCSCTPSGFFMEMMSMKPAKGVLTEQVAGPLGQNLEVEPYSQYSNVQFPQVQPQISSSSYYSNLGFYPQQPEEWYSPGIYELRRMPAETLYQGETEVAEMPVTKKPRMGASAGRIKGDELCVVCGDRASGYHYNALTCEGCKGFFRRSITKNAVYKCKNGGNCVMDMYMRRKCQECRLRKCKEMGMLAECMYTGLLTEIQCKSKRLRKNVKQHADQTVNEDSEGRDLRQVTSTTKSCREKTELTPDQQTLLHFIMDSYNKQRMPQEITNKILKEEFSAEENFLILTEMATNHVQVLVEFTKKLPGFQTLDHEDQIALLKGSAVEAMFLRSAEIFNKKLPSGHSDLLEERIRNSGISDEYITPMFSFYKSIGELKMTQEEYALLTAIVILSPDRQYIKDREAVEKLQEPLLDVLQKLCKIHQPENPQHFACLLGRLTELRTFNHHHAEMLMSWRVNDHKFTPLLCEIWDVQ
Chain of human Constitutive Androstane Receptor (CAR), NR1I3 (gene 9970) (Q14994 whole entry, looked up): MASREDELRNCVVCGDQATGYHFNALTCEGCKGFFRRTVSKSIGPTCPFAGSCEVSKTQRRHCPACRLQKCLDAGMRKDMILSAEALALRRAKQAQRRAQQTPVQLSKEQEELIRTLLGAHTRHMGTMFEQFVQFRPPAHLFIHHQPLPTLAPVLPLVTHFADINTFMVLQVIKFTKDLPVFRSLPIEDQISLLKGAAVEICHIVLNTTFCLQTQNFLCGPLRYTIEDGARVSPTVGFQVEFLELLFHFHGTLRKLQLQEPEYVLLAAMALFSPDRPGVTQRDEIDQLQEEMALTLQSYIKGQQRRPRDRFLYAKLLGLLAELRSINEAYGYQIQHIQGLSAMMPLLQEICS

For `N[C@@H](Cc1cc(I)c(Oc2ccc(O)c(I)c2)c(I)c1)C(=O)O`, the AC50 in test [1] was 9.05 µM (active) and 6.01 µM (active) and 8.66 µM (active); in [2] it was 20 µM (active); in test [5], 7.8 µM (active) and 8.49 µM (active) and 6.72 µM (active). Besides, the molecule was called inactive in [3], in [4], in test [5], in test [6] and in test [7].
For `C[C@]12CC[C@@H]3c4ccc(O)cc4C[C@@H](CCCCCCCCCS(=O)CCCC(F)(F)C(F)(F)F)[C@H]3[C@@H]1CC[C@@H]2O` (some centres undefined), the outcome (in test [8]; in test [10]; with NCBI gene 100848466; in test [3]; in [4]; in test [11]) was inactive. Besides, in test [12], the call was inactive. The results for the AC50 in test [9] and in [4] were 1.45 µM (active) and 15.5 µM (active), respectively.
For the molecule `C#C[C@]1(O)CC[C@H]2[C@@H]3CCC4=CC(=O)CC[C@@H]4[C@H]3CC[C@@]21CC`, the AC50 was 0.00453 µM (active) in the test with NCBI gene 100848466; 6.85 µM (active) in test [3]; 2.29 nM (active) and 5.63 nM (active) in test [4]; 50.7 µM (active) in test [6]; 0.0945 µM (active) in test [13]. Further, the call in test [3], in test [6] and in test [7] was inactive.
As for `C#CCOC(=O)[C@@H](C)Oc1ccc(Oc2ncc(Cl)cc2F)cc1`, the molecule was called inactive in [1], in [5], in test [6] and in test [14].
For the molecule `CCN(CC)C(=O)c1cccc(C)c1`, the AC50 in [1] was 8.73 µM (active). Besides, the molecule was called inactive in test [5], in [6], in test [15] and in test [7].
For the molecule `CCNc1nc(N)nc(Cl)n1`, the molecule was called inactive (in test [1]; in the test with NCBI gene 100848466).
On to `CC(=O)[C@H]1CC[C@H]2[C@@H]3CCC4=CC(=O)CC[C@]4(C)[C@H]3CC[C@]12C`, for which the outcome in test [8], in test [3], in test [5], in test [6], in test [7] and in test [14] was inactive. For the same molecule, the AC50 was 0.00229 µM (active) with NCBI gene 100848466 and 12.4 µM (active) in test [3].
For the molecule `S=C(S)NCCNC(=S)S.[Mn+2].[S-]C([S-])=NCCN=C([S-])[S-].[Zn+2]`, the call in test [1] and in test [13] was inactive. The AC50 was 17.3 µM (active) and 25 µM (active) in test [16]; 12.5 µM (active) in test [4].
Turning to `Cc1nn(C)c(Oc2ccccc2)c1C=NOCc1ccc(C(=O)OC(C)(C)C)cc1`, the molecule was called inactive in test [17], in test [3], in test [5], in [6], in [7] and in [14]. For the same molecule, the result in test [11] and in test [12] was inactive. Besides, in the test with NCBI gene 100848466, the AC50 is 11 µM (active).
For the molecule `COc1nc(C)nc(NC(=O)NS(=O)(=O)c2ccccc2OCCCl)n1`, the AC50 in test [1] is 21.8 µM (active) and 9.77 µM (active). Also, the molecule was called inactive in [18].
Turning to `CCCCCOC(=O)COc1cc(N2C(=O)C3=C(CCCC3)C2=O)c(F)cc1Cl`, the AC50 in test [1] was 1.23 µM (active). The molecule was called inactive in test [5], in test [6] and in [7].
Turning to `CCCCC(CC)CN1C(=O)C2C3C=CC(C3)C2C1=O` (centres undefined), the outcome (in the test on NCBI gene 100848466; in test [3]; in test [6]; in test [7]; in test [14]) was inactive. Moreover, the AC50 in [2] was 12.3 µM (active).
For `CCCCOC(=O)[C@@H](C)Oc1ccc(Oc2ccc(C(F)(F)F)cn2)cc1`, the call in test [1], in test [6], in [7] and in [14] was inactive.
As for `CC1(C)C(C=C(Cl)Cl)C1C(=O)OCc1cccc(Oc2ccccc2)c1` (centres undefined), the result (in test [1]; in the test with NCBI gene 100848466; in test [2]; in [3]; in [5]; in [6]) was inactive. In addition, the call in test [7], in test [11] and in test [12] was inactive.
On to `COC(=O)c1cccc(C)c1S(=O)(=O)NC(=O)Nc1nc(OCC(F)(F)F)nc(N(C)C)n1`, for which, in test [15], the result was inactive.
The same measure, in the same setting: the entry for `COC(=O)c1ccccc1S(=O)(=O)NC(=O)Nc1nc(OC(F)F)cc(OC(F)F)n1` is “inactive”.
